Whole data set: some 33,000 sequences, median “e-score” near -0.05, cut for the highest 2% near 0.38. The sample as a whole holds a higher share of the highest values than the screen did.
Target: T1, SIX1-Q177R homeodomain (human, UniProt Q15475 108-198, Q177R)
T1 sequence: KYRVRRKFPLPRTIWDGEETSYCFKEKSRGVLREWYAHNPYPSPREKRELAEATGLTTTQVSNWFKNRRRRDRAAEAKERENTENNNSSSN
Test: universal protein binding microarray; Universal all-10-mer PBM (8x60K, AMADID 030236), 300 nM GST-tagged protein, Alexa Fluor 488 anti-GST; buffer, salt, pH and temperature not stated (as in Berger); high values mean tight binding
Details: protein: ivt; tags: N-terminal GST; dsDNA, one strand shown
In short: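 Binding was expressed as 8-mer E-scores calculated with the Universal PBM Analysis Suite. The GST-tagged homeodomains, made by in vitro transcription/translation, were applied in duplicate at 300 nM final concentration to universal 'all 10-mer' protein binding microarrays (8×60K format).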

Sequence | binding signal
GCAATACC | 0.166 ± 0.00689 E-score
CTGTGTAA | 0.153 ± 0.011 E-score
ATCCCCTC | 0.196 ± 0.00519 E-score
GGTGTCAC | 0.4915 ± 0.00356 E-score
GACACTTA | 0.383 ± 0.00709 E-score
ACCCACAC | 0.348 ± 0.0152 E-score
GTGTATTA | 0.401 ± 0.0189 E-score
GGAGTCGA | 0.227 ± 0.0424 E-score
AACACGGA | 0.372 ± 0.0198 E-score
AAGTACAC | 0.425 ± 0.0204 E-score
TAGTTACA | 0.249 ± 0.0533 E-score
AGGAGGTG | 0.2857 ± 0.000318 E-score
ACAAGGTG | 0.264 ± 0.0157 E-score
ACCCTGCT | 0.19 ± 0.00245 E-score
GAGCGACA | 0.185 ± 0.0595 E-score
GGGTGATA | 0.218 ± 0.0149 E-score
CAGAGGGG | 0.193 ± 0.0159 E-score
AAGTGGTG | 0.337 ± 0.0139 E-score
ACCAACGC | 0.246 ± 0.0108 E-score
CGTGTTCA | 0.4087 ± 0.0026 E-score
TCGTGACA | 0.329 ± 0.0128 E-score
CCCAAAAC | 0.193 ± 0.0284 E-score

Sequence | binding signal
TAAGTGTA | 0.373 ± 0.0287 E-score
CAACAACA | 0.195 ± 0.00619 E-score
ACCGAACA | 0.196 ± 0.0386 E-score
CAGCACCG | 0.242 ± 0.0129 E-score
ACCCGTCT | 0.178 ± 0.0209 E-score
ACCCAACA | 0.251 ± 0.0117 E-score
AATACACT | 0.327 ± 0.0629 E-score
CACGTGCC | 0.225 ± 0.0142 E-score
AACACAGT | 0.158 ± 0.0584 E-score
CTTCTACA | 0.161 ± 0.0182 E-score
CTATACAC | 0.379 ± 0.0172 E-score
ACACGCCC | 0.4216 ± 0.00148 E-score
CCGTGATC | 0.165 ± 0.0407 E-score
CTAAACAC | 0.364 ± 0.00812 E-score
CCACACCA | 0.393 ± 0.0307 E-score
CACCGGCG | 0.244 ± 0.0186 E-score
CGTGTATA | 0.367 ± 0.0156 E-score
AACACCCG | 0.466 E-score
TATTGACA | 0.194 ± 0.0479 E-score
AGGGGTCA | 0.28 ± 0.00906 E-score
TGACACCA | 0.4915 ± 0.00377 E-score
ACCCACAA | 0.151 ± 0.0489 E-score

Sequence | binding signal
ATACTCCC | 0.162 ± 0.0435 E-score
CCCCGAAC | 0.181 ± 0.00559 E-score
GCAGACAC | 0.352 ± 0.0222 E-score
ACACGCCA | 0.381 ± 0.0176 E-score
GTGTTCCA | 0.361 ± 0.00459 E-score
CGTATACG | 0.153 ± 0.0218 E-score
AGGCGGTG | 0.2798 ± 0.00206 E-score
GGGGTCTA | 0.229 ± 0.0526 E-score
GATATCCC | 0.193 ± 0.0406 E-score
GAGTCACA | 0.26 E-score
ACCCAGTA | 0.175 ± 0.0267 E-score
CCACACAC | 0.271 ± 0.0195 E-score
CACGGGGA | 0.199 ± 0.0103 E-score
TACCTACA | 0.3116 ± 0.00228 E-score
CCCCCAAG | 0.227 ± 0.0377 E-score
GACCCCCC | 0.248 ± 0.0557 E-score
AACAGGGG | 0.17 ± 0.00571 E-score
AGCAACAC | 0.361 ± 0.00441 E-score
CTCAGACA | 0.189 ± 0.00366 E-score
CACTACAC | 0.443 ± 0.00461 E-score
AGTGTAAG | 0.415 ± 0.026 E-score
AGCTCGTG | 0.244 ± 0.0101 E-score

Sequence | binding signal
CGCACCCG | 0.245 ± 0.0361 E-score
ACCCGACG | 0.208 ± 0.0142 E-score
GAGGGGTA | 0.277 ± 0.00472 E-score
ACCAGTGG | 0.189 ± 0.0039 E-score
CGACCCCA | 0.233 ± 0.0324 E-score
AACACAAC | 0.176 ± 0.0727 E-score
CAACACTA | 0.34 ± 0.0042 E-score
AGACACGA | 0.369 ± 0.0153 E-score
CGATACTA | 0.157 ± 0.00168 E-score
CTTTCACA | 0.24 ± 0.00834 E-score
ACACGTCC | 0.373 ± 0.00921 E-score
GGGTTTTA | 0.163 ± 0.0227 E-score
GGTATACA | 0.269 ± 0.00593 E-score
AACGGGTG | 0.314 ± 0.00327 E-score
TCATAACA | 0.23 ± 0.0137 E-score
GGAACCCA | 0.181 ± 0.0136 E-score
ACACGTTC | 0.276 ± 0.0481 E-score
ATGACACG | 0.4485 ± 0.00163 E-score
AGTGTGCC | 0.159 ± 0.0249 E-score
ACCGCTAG | 0.171 ± 0.0167 E-score

Source: publication PMC10668032, “Altered binding affinity of SIX1-Q177R correlates with enhanced WNT5A and WNT pathway effector expression in Wilms tumor”
